Screening data from PubChem BioAssay.
Shown are actives, neighbours in structure and some others; about 6.1% of the full set was active somewhere.
DRD3 antagonist – antagonists of human D3 dopamine receptor | D3R cells, DiscoveRx beta-arrestin luminescence, antagonist mode; hits give low values | AID 652054 | max response, negative = inhibition, % | 2.5% of 360,000 active | P35462; in the data active = max response below about -50%; inconclusive = no clear call, values can overlap the other calls; note: % is set by controls: 0 for no effect and ±100 for the full control effect
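Cells plated overnight at 1500 cells/well, then exposed to library compounds with dopamine controls for 90 minutes at 37 degrees C. DiscoveRx reagent added for 30–60 minutes at room temperature; luminescence read, quantitative HTS format.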
D1 agonist – activates the human D1 dopamine receptor | HEK293 T-REx D1 cells, calcium flux, agonist mode | activation, % at 2 µM | 1% of 360,000 active; in the data active = activation above about 30%; note: 0% is about no effect
Target sequence (P21728 whole entry, looked up): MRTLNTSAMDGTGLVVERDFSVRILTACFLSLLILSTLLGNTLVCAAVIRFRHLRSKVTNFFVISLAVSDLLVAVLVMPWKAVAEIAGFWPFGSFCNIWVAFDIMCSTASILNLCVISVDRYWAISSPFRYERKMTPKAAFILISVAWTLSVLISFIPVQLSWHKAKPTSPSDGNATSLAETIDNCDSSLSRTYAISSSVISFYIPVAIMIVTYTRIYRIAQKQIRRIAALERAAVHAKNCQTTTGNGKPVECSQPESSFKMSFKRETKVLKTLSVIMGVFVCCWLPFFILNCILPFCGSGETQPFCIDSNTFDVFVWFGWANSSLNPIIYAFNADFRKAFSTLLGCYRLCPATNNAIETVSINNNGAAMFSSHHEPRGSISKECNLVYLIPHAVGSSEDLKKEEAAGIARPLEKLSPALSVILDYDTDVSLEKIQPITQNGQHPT
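Tetracycline-induced HEK293 TREx D1 cells, force-coupled to calcium signalling, were dye-loaded with a no-wash calcium kit. Compound was pin-added after a 10 s baseline. Fluorescence was read kinetically at 1 cycle/s for 180 s, with calcium rises flagged as agonism.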
D1 antagonist – human D1 dopamine receptor antagonism; P21728; HEK293 TREx D1 cells, calcium flux, dopamine EC80; hits give low values; activity change, negative = inhibition, % at 10 µM; 3.2% of 360,000 active; in the data active = activity change below about -30%; note: % is set by controls: 0 for no effect and ±100 for the full control effect
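Kinetic fluorescence of a calcium dye serves as the read-out. D1-expressing Hek293 Trex cells, induced overnight at 30 C, are exposed to compound for 180 s before an EC80 dopamine addition, then read 180 s further.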
D3 ag – activates the human D3 dopamine receptor; P35462; D3R DiscoveRx beta-arrestin cells, luminescence, 90 min; max activation, %; 0.58% of 410,000 active; AID 652048; in the data active = max activation above about 30%; note: 0% is about no effect
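Agonist-mode cell screen: cells plated at 1500/well and incubated overnight at 37 °C, then exposed to library compounds for 90 min at 37 °C. Detection reagent was added for 30–60 min at room temperature, and luminescence was read.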
D1 PAM – enhances dopamine response at the human D1 receptor. P21728. HEK293 TREx D1 cells, calcium flux, dopamine EC20 potentiation. potentiation, % at 10 µM. 0.036% of 360,000 active. AID 504651; in the data active = potentiation above about 30%; note: 0% is about no effect
Active calls of the source: *; ? = inconclusive; · = no result given; ! = not active in a repeat.

SMILES | DRD3 antagonist | D1 agonist | D1 antagonist | D3 ag | D1 PAM
CCOC(=O)c1c(C2COc3ccccc3O2)csc1NC(=O)c1ccccc1 (stereo unspecified) | -8 | 4 | -9 | 33* | 1
CCOC(=O)c1cccc(NC(=O)CCCn2c(C)c3cnn(-c4ccccc4)c(=O)c3c2C)c1 | · | 9 | -4 | -9 | -2
Cc1c(N/N=C(\C#N)C(=O)c2ccc(Cl)cc2)c(=O)n(-c2ccccc2)n1C | -80* | 7 | 1 | -23 | -9
COc1ccc(C(=O)Nc2nnc(SCc3cc(=O)n4cccc(C)c4n3)s2)cc1 | · | 5 | -22 | -13 | 2
CCOC(=O)c1sc2nc(CC(=O)OC)nc(NCCN(CC)CC)c2c1C | -8 | 4 | 5 | -6 | 1
Cn1cc(S(=O)(=O)c2ccccc2)c(=O)c2cc(F)c(N3CCCCCC3)cc21 | · | 1 | 19 | -8 | -2
CCc1ccc2nc(N(Cc3cccnc3)C(=O)Cc3ccccc3)sc2c1 | · | 3 | · | -10 | -1
COCCNC(=S)N(CCc1c(C)[nH]c2ccc(Cl)cc12)Cc1cccnc1 | 20 | 9 | 6 | 1 | -4
Cc1cc(Cl)cc(C)c1OCCOCCNCc1ccccc1 | -80* | 31* | -5 | -9 | -6
O=C1C=C(c2ccccc2)C(=O)N1Nc1ccccc1 | ? | 4 | -10 | 4 | -8
COC(=O)c1cc2oc3ccccc3c2n1CC(=O)Nc1ccc(C)c(F)c1 | · | 3 | -25 | -9 | -6
Cc1ccc2c(c1)-c1c(c(C(=O)NCCc3ccccc3)nn1C)CS2 | · | 7 | -4 | -3 | 0
Cc1ccc(NC(=O)Cn2c(=O)n(CCCCC(=O)NCc3ccccc3Cl)c(=O)c3ccccc32)cc1 | · | 0 | 4 | 4 | 0
Nc1ccc2nc3c(=O)n(C4CCCCC4)c(=O)[nH]c3nc2c1 | 0 | 276* | 3 | 13 | 3
CCOC(=O)C(=Cc1ccc(Br)cc1)C(=O)OCC | -108* | 4 | -9 | -17 | 0
COc1ccc(/C=C2\C(=O)NC(=S)N2C(=O)c2ccc(F)cc2)cc1 | 10 | 112* | 11 | -1 | -6
O=C(NCc1ccccc1)C1CCN(c2ncnc3c2nc2n3CCCCC2)CC1 | · | 0 | -33* | 1 | -3
COc1ccc(OC)c(NC(=O)c2ccc(Cl)cc2)c1 | -18 | -1 | -36* | -8 | 10
O=c1oc2ccccc2c(Nc2cccc3ccccc23)c1[N+](=O)[O-] | -63* | 1 | 5 | -2 | -8
COc1ccc(-c2noc(-c3nnn(-c4cc(C)ccc4C)c3N)n2)cc1 | · | 11 | -5 | 4 | -5
O=C(COCc1cc(-c2ccc3c(c2)OCO3)on1)Nc1cc(Cl)ccc1O | · | 5 | 2 | 6 | -2
CC(C)OCCCNc1ncnc2c1cnn2-c1ccccc1 | 13 | 0 | -37* | 1 | -2
Cc1cc(SCC(=O)Nc2ccc(O)cc2)n2nc(C)c(-c3ccccc3)c2n1 | 11 | 3 | -50* | 7 | -4
CC(=O)c1ccc(NC(=O)C(C)Nc2ccc(Cl)cc2)cc1 (stereo unspecified) | -56* | 10 | 9 | -12 | -5
CCCCN1C(=O)C2Cc3c([nH]c4ccccc34)CN2C1=S (stereo unspecified) | 3 | 16 | -33* | -3 | 1
SMILES | DRD3 antagonist | D1 agonist | D1 antagonist | D3 ag | D1 PAM
O=C(CCc1ccccc1)NCCCN1CCOCC1 | 2 | 2 | 51 | 3 | -2
O=C(COC(=O)CNC(=O)c1ccccc1)NCCc1ccccc1 | -7 | 5 | 4 | 5 | 2
CCn1c(SCC(=O)NCC2CCCO2)nc2c([nH]c3ccccc32)c1=O (stereo unspecified) | 1 | 2 | -5 | 8 | -1
O=C1CCN(S(=O)(=O)c2ccc(Cl)cc2)N1 | 12 | 4 | 18 | -4 | -2
O=c1ccn(-c2cccc(C(F)(F)F)c2)nc1-c1ccn(-c2ccccc2)n1 | 4 | -1 | -38* | 2 | -4
Cc1ccc(NC(=O)OCCN2CCN(Cc3ccccc3)CCC2=O)cc1 | 6 | -1 | 12 | 0 | -1
CCCNC(=O)c1ccc2snnc2c1 | 0 | 1 | -7 | 10 | 4
Cc1ccc(CSc2oc(-c3ccco3)nc2S(=O)(=O)c2ccc(Br)cc2)cc1 | · | 15 | -35* | -10 | 0
